Assay results published in PubChem BioAssay AID1159580 (chemical genetic matrix, 2015).
In all, about 5,500 compounds went through this assay and about 2,000 (36%) were called active. Another 18% or so got no clear call; they are omitted. Cut-off read from the data, not from the text of the source: active = normalized growth mostly below about 0.91 (no sharp cut-off); inconclusive = no clear call, values can overlap the other calls; inactive = mostly above about 0.92. The list shows a part of the results.

Assay: chemical genetic growth profiling, strain panel (AID 1159580);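 note: tested at 20 µM; growth read once vehicle control cultures reached saturation at 30 °C; 1 = growth at the plate median or of vehicle wells; lower values mean less growth of the strain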
Details: growth OD

Measured: normalized growth

Cc1cc(O)c2c(c1O)C(=O)c1c(O)cc(C)c(O)c1C2=O
active: S. cerevisiae deletion strains, locus YLR039C, strain RIC1, hits give low values 0.635 | S. cerevisiae deletion strains, locus YML120C, strain ndi1, hits give low values 0.912 | S. cerevisiae deletion strains, locus YOL006C, strain TOP1, hits give low values 0.491
inactive: S. cerevisiae deletion strains, locus YJR075W, strain HOC1, hits give low values 1.01 | S. cerevisiae deletion strains, locus YKL009W, strain mrt4, hits give low values 1.05 | S. cerevisiae deletion strains, locus YKL068W, hits give low values 0.995 | S. cerevisiae deletion strains, locus YKL085W, strain MDH1 (second series), hits give low values 1.01 | S. cerevisiae deletion strains, locus YKL085W, strain MDH1, hits give low values 1.01 | S. cerevisiae deletion strains, locus YKL160W, strain elf1, hits give low values 0.985 | S. cerevisiae deletion strains, locus YKL190W, strain CNB1, hits give low values 0.984 | S. cerevisiae deletion strains, locus YKR001C, strain vps1, hits give low values 0.971 | S. cerevisiae deletion strains, locus YKR026C, strain gcn3, hits give low values 0.979 | S. cerevisiae deletion strains, locus YKR091W, strain srl3, hits give low values 0.968 | S. cerevisiae deletion strains, locus YLL001W, strain dnm1, hits give low values 0.966 | S. cerevisiae deletion strains, locus YLL026W, hits give low values 0.988 | S. cerevisiae deletion strains, locus YLL041C, strain sdh2, hits give low values 0.981 | S. cerevisiae deletion strains, locus YLR027C, strain aat2, hits give low values 0.966 | S. cerevisiae deletion strains, locus YLR058C, strain SHM2, hits give low values 0.93 | S. cerevisiae deletion strains, locus YLR102C, strain apc9, hits give low values 0.999 | S. cerevisiae deletion strains, locus YLR113W, strain HOG1, hits give low values 1.03 | S. cerevisiae deletion strains, locus YLR221C, strain rsa3, hits give low values 0.948 | S. cerevisiae deletion strains, locus YLR258W, strain gsy2, hits give low values 0.977 | S. cerevisiae deletion strains, locus YLR262C, strain YPT6 (second series), hits give low values 0.887 | S. cerevisiae deletion strains, locus YLR262C, strain YPT6, hits give low values 0.675 | S. cerevisiae deletion strains, locus YLR268W, strain sec22, hits give low values 0.964 | S. cerevisiae deletion strains, locus YLR320W, strain mms22, hits give low values 0.965 | S. cerevisiae deletion strains, locus YLR330W, strain CHS5, hits give low values 0.956 | S. cerevisiae deletion strains, locus YLR342W, strain FKS1 (second series), hits give low values 0.981 | S. cerevisiae deletion strains, locus YLR342W, strain FKS1, hits give low values 0.98 | S. cerevisiae deletion strains, locus YLR357W, strain rsc2, hits give low values 0.976 | S. cerevisiae deletion strains, locus YLR370C, strain arc18, hits give low values 0.987 | S. cerevisiae deletion strains, locus YLR371W, strain rom2, hits give low values 1 | S. cerevisiae deletion strains, locus YLR384C, strain iki3, hits give low values 0.962 | S. cerevisiae deletion strains, locus YLR418C, strain cdc73, hits give low values 1.02 | S. cerevisiae deletion strains, locus YML016C, strain PPZ1, hits give low values 0.958 | S. cerevisiae deletion strains, locus YML032C, strain rad52, hits give low values 0.974 | S. cerevisiae deletion strains, locus YML124C, strain tub3, hits give low values 0.997 | S. cerevisiae deletion strains, locus YMR058W, strain fet3, hits give low values 0.923 | S. cerevisiae deletion strains, locus YMR078C, strain ctf18, hits give low values 0.981 | S. cerevisiae deletion strains, locus YMR125W, strain sto1, hits give low values 0.99 | S. cerevisiae deletion strains, locus YMR129W, hits give low values 0.981 | S. cerevisiae deletion strains, locus YMR205C, strain PFK2, hits give low values 0.993 | S. cerevisiae deletion strains, locus YMR223W, strain ubp8, hits give low values 0.989 | S. cerevisiae deletion strains, locus YMR231W, strain pep5, hits give low values 0.959 | S. cerevisiae deletion strains, locus YMR263W, strain SAP30, hits give low values 1.01 | S. cerevisiae deletion strains, locus YMR307W, strain GAS1, hits give low values 0.778 | S. cerevisiae deletion strains, locus YNL067W, strain RPL9B, hits give low values 0.991 | S. cerevisiae deletion strains, locus YNL071W, strain lat1, hits give low values 0.984 | S. cerevisiae deletion strains, locus YNL128W, strain TEP1, hits give low values 0.96 | S. cerevisiae deletion strains, locus YNL153C, strain GIM3, hits give low values 0.965 | S. cerevisiae deletion strains, locus YNL183C, strain NPR1, hits give low values 0.951 | S. cerevisiae deletion strains, locus YNL209W, strain ssb2, hits give low values 0.969 | S. cerevisiae deletion strains, locus YNL233W, strain BNI4, hits give low values 0.982 | S. cerevisiae deletion strains, locus YNL248C, strain rpa49, hits give low values 0.95 | S. cerevisiae deletion strains, locus YNL250W, strain rad50, hits give low values 0.974 | S. cerevisiae deletion strains, locus YNL271C, strain bni1, hits give low values 0.987 | S. cerevisiae deletion strains, locus YNL298W, strain CLA4, hits give low values 0.98 | S. cerevisiae deletion strains, locus YNL307C, strain MCK1, hits give low values 1.01 | S. cerevisiae deletion strains, locus YNL322C, strain KRE1 (second series), hits give low values 0.944 | S. cerevisiae deletion strains, locus YNL322C, strain KRE1, hits give low values 0.984 | S. cerevisiae deletion strains, locus YNR049C, strain mso1, hits give low values 0.965 | S. cerevisiae deletion strains, locus YNR052C, strain pop2, hits give low values 0.98 | S. cerevisiae deletion strains, locus YOL012C, strain htz1 1.11 | S. cerevisiae deletion strains, locus YOL147C, strain pex11, hits give low values 1 | S. cerevisiae deletion strains, locus YOR001W, strain rrp6, hits give low values 0.962 | S. cerevisiae deletion strains, locus YOR061W, strain CKA2, hits give low values 0.934 | S. cerevisiae deletion strains, locus YOR069W, strain VPS5, hits give low values 0.975 | S. cerevisiae deletion strains, locus YOR070C, strain gyp1, hits give low values 0.972 | S. cerevisiae deletion strains, locus YOR080W, strain dia2, hits give low values 0.974 | S. cerevisiae deletion strains, locus YOR083W, strain WHI5, hits give low values 0.964 | S. cerevisiae deletion strains, locus YOR106W, strain vam3, hits give low values 0.937 | S. cerevisiae deletion strains, locus YOR136W, strain idh2, hits give low values 1.01 | S. cerevisiae deletion strains, locus YOR144C, strain elg1, hits give low values 0.988 | S. cerevisiae deletion strains, locus YOR184W, strain ser1, hits give low values 1.02 | S. cerevisiae deletion strains, locus YOR231W, strain MKK1, hits give low values 0.996 | S. cerevisiae deletion strains, locus YOR265W, strain rbl2, hits give low values 0.971 | S. cerevisiae deletion strains, locus YOR270C, strain vph1, hits give low values 0.841 | S. cerevisiae deletion strains, locus YOR290C, strain snf2, hits give low values 0.914 | S. cerevisiae deletion strains, locus YOR316C, strain cot1, hits give low values 0.997 | S. cerevisiae deletion strains, locus YPL051W, strain arl3, hits give low values 0.953 | S. cerevisiae deletion strains, locus YPL055C, strain LGE1, hits give low values 1.01 | S. cerevisiae deletion strains, locus YPL078C, strain atp4, hits give low values 0.982 | S. cerevisiae deletion strains, locus YPL106C, strain sse1, hits give low values 0.953 | S. cerevisiae deletion strains, locus YPL240C, strain hsp82, hits give low values 0.98 | S. cerevisiae deletion strains, locus YPL241C, strain CIN2, hits give low values 0.995 | S. cerevisiae deletion strains, locus YPL256C, strain CLN2, hits give low values 0.993 | S. cerevisiae deletion strains, locus YPR119W, strain clb2, hits give low values 0.986 | S. cerevisiae deletion strains, locus YPR141C, strain kar3, hits give low values 0.978 | S. cerevisiae deletion strains, locus YPR163C, strain tif3, hits give low values 1 | S. cerevisiae deletion strains, locus YPR167C, strain met16, hits give low values 0.989 | S. cerevisiae deletion strains, strain wtn01, hits give low values 0.998 | S. cerevisiae strains, strain wild type, hits give low values 0.989
